BAZ2B inh = blocks human BAZ2B. Q9UIF8. Potency, µM (doses to about 114 µM), for the others: top-dose activity change, negative = inhibition, usual class: inhibitors. AlphaScreen BAZ2B-H3K14Ac peptide displacement. 360,000 tested, 4.4% active; note: % is set by controls: 0 for no effect and ±100 for the full control effect; nearly all actives have a fitted effect of over 60% in size
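Compounds, titrated to a top concentration of 110 uM, were incubated 30 min at room temperature with preformed BAZ2B/acetyl-K14 H3 peptide complex (50 nM each). Proximity signal was measured by AlphaScreen after 20 min with beads.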
HP1b chromo inh = inhibitors of HP1-beta chromodomain binding to methylated histone tails; 390,000 tested, 0.56% active; Potency, µM (series often up to 114 µM), without a hit: top-dose activity change, negative = inhibition, actives largely listed as inhibitors; AlphaScreen HP1-beta / biotin-H3K9me3 peptide binding; P83916; note: nearly all actives have a fitted effect of over 70% in size
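HP1-beta protein (50 nM final) preincubated 30 min at room temperature with biotinylated H3(1-18)K9me3 peptide (50 nM) in PBS pH 7.4, 0.01% Tween-20, then compound added for 30 min. AlphaScreen streptavidin donor/nickel chelate acceptor beads (10 ug/mL final), 30 min dark, luminescence read.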
GLS inhibitor = blocks human kidney-isoform glutaminase activity; GLS enzymatic activity, qHTS titration; O94925; 410,000 tested, 0.21% active; Potency, µM (series often up to 45.5 µM), for inactives: top-dose activity change, negative = inhibition, usual class: inhibitors; note: % is set by controls: 0 for no effect and ±100 for the full control effect
Target sequence (O94925 whole entry, looked up, canonical isoform): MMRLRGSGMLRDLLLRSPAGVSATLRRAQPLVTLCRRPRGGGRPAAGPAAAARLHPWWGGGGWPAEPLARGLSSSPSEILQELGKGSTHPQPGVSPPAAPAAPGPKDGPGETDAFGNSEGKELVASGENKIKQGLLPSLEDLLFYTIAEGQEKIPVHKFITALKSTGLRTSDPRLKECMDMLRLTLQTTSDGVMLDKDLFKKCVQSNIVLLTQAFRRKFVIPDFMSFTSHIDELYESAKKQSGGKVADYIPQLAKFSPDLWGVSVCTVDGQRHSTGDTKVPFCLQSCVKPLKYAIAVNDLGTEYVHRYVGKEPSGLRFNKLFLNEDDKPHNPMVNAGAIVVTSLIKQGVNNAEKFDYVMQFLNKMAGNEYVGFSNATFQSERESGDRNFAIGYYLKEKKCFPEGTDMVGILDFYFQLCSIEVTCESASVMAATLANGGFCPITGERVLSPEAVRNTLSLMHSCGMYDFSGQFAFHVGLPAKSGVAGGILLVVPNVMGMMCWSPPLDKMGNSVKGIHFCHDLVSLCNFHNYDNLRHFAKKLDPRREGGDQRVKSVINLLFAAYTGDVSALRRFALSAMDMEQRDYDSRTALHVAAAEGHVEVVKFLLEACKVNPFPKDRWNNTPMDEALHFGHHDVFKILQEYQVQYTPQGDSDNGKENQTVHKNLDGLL
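Compounds were pin-transferred onto hKGA, after which L-glutamine (1 mM solution) and a detection mix of glutamate oxidase, HRP and Amplex Red were added. Initial and 30 min RT fluorescence reads were collected.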
JMJD2A Tudor = blocks the human JMJD2A Tudor domain; Potency, µM (series often up to 114 µM), inactives show at the highest dose activity change, negative = inhibition, usual class: inhibitors; AlphaScreen JMJD2A-Tudor / H3K4me3 peptide binding; AID 504339; O75164; 390,000 tested, 4.4% active; note: % is set by controls: 0 for no effect and ±100 for the full control effect; nearly all actives have a fitted effect of over 50% in size
G9a block = blocks human histone lysine methyltransferase G9a | G9a H3K9 monomethylation, AlphaScreen, 2 h | Potency, µM (series often up to 102 µM), for the others: at the top dose activity, negative = inhibition, actives largely listed as inhibitors | 350,000 tested, 8.8% active | AID 504332 | Q96KQ7; note: % is set by controls: 0 for no effect and ±100 for the full control effect; nearly all actives have a fitted effect of over 75% in size
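Chemiluminescent proximity detection of H3K9 monomethylation, read after 10 min bead incubation in the dark. Reaction: 20 nM G9a, 500 nM biotin-H3K9 peptide, 20 uM SAM cofactor, 2 h, room temperature, following 15 min enzyme-compound preincubation.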
Starred values were filed as active, the others as inactive; u = inconclusive; x = no result given; [ ] = remark or other dose. Compounds with a hit are over-represented: about 10% of the library has one in this group of screens. Calls come from the whole dose curve; as a rule, active = well fitted curve in the direction sought with a large enough effect; inconclusive = small, poorly fitted or top-dose-only effect, or another doubt; inactive = no such curve, though single readings can be large; an effect the other way counts as inactive or inconclusive. Potency is the fitted concentration of half-maximal effect.

SMILES	BAZ2B inh	HP1b chromo inh	GLS inhibitor	JMJD2A Tudor	G9a block
COc1cc(S(N)(=O)=O)c(OC)cc1N	-27%	30%	11%	-11%	0%
N#CCCN(C(=S)NC(=O)c1cccs1)c1ccccc1F	u	u	3%	u	4µM*
CSc1nsc(/C=C/Nc2ccc(C)cc2)c1C#N	u	15%	0%	-26%	2.2µM*
C=CCc1c(C)nc(SCC(N)=O)[nH]c1=O	-9%	50%	-5%	-9%	-26%
Cc1ccccc1N/N=C/c1ccc(C#N)cc1	u	12%	12%	-32%	10µM*
CCOC(=O)c1c(NC(=O)COc2ncnc3ccccc23)sc(C)c1C	4%	24%	10%	-17%	11%[59 µM]
COc1ccc(OC)c(CCNC(=O)Cn2ncc3c([nH]c4ccccc43)c2=O)c1	18%	22%	-5%	-1%	36%[59 µM]
Cc1ccc(/C=N/c2sc3c(c2C#N)CCCCC3)o1	28µM*	u	-3%	56µM*	14µM*
O=C(COc1ccc2c(c1)CCC2)N1CCN(c2ccccc2F)CC1	10%	16%	11%	-15%	17%[59 µM]
CCc1ccccc1NC(=O)CN(C)C(=O)CSc1nnc(Nc2cccc(C)c2C)s1	-10%	19%	8%	-19%	16µM*
Cc1cc(=O)c2c(O)c3c(O)cc(O)c4c5c(O)cc(O)c6c(O)c7c(=O)cc(C)c8c1c2c(c34)c(c65)c78	x	x	x	x	8.9µM*
Oc1ccc(/C=N/Nc2ccc(Cl)nn2)c(O)c1O	10µM*	u	u	11µM*	u
Cc1occc1-c1nnc(SCC(=O)NCCc2ccccc2)n1C(C)c1ccccc1 (configuration not stated)	u	9%	13%	-25%	56µM*
O=C(Nc1ccc(F)cc1)c1ccccc1NC(=O)C1CC=CCC1C(=O)O (configuration not stated)	-13%	32%	-5%	-1%	1%
CCCCCn1c(C)c2c(OCC)cccc(=O)c2c1C	u	0%	-4%	-24%	-44%
O=C(NCCO)Nc1ccc2nsnc2c1	-3%	27%	-1%	-3%	-1%
O=C(CNCC1CCCCC1)Nc1ccc(N2CCCCC2)cc1	28µM*	x	x	x	22µM*
Cc1ccc(-c2cc(C(=O)NCc3ccco3)c3ccccc3n2)o1	50µM*	-22%	-12%	50µM*	u
O=C1CC[C@H](N2C(=O)c3ccccc3C2=O)C(=O)N1	-7%	31%	4%	3%	9%[12.7 µM]
CCOc1ccc(C(=O)NCC(=O)OCC(=O)c2ccc3c(c2)-c2ccccc2C3)cc1	13%	55%	-8%	-4%	71µM*
Cc1sc(NC(=O)c2ccco2)c(C(Nc2ccccn2)c2ccccc2)c1C (configuration not stated)	-36%	-20%	6%	-42%	45µM*
CCOCCCN1C(=O)CN(C2CCCCCC2)C(=O)C1c1ccc(OCC)c(OC)c1 (configuration not stated)	-1%	18%	-9%	-8%	10%[59 µM]
CC(=O)c1c(C)[nH]c(C(=O)N2CCCCCC2)c1C	50µM*	u	u	-35%[11.4 µM]	35%[0.501 µM]
CC1(C)OC(c2ccccc2)=C/C(=C\C=N\NC(=O)c2ccncc2)O1	71µM*	7%	-12%	-29%	43%[12.7 µM]
O=C(CSc1nnc(CNC(=O)c2ccco2)o1)Nc1ccccc1F	-11%	-9%	-2%	-14%	25µM*
SMILES	BAZ2B inh	HP1b chromo inh	GLS inhibitor	JMJD2A Tudor	G9a block
Fc1ccc(CNC(=S)Nc2ccccc2Cl)cc1	4%	39%	7%	-4%	3%[59 µM]
Cc1ccc(-c2nn(-c3cccc(F)c3)cc2CN2CCN(c3ccccn3)CC2)o1	50µM*	u	-2%	35µM*	u
Cc1onc(-c2c(F)cccc2Cl)c1C(=O)N[C@@H]1C(=O)N2C(C(=O)O)C(C)(C)S[C@H]12 (some centres not stated)	8%	21%	11µM*	-13%	u
COC(=O)c1ccc(NC(=S)N2CCN(C(=O)c3ccco3)CC2)cc1	-21%	9%	-3%	-7%	32µM*
Cc1ccc(C2C=C(c3ccc(Cl)cc3)Nc3nc(NS(=O)(=O)c4ccccc4)nn32)cc1 (configuration not stated)	-1%	52%	-19%	15%	u
CO/C=C\C=C/c1nnn(-c2ccc(Cl)cc2)n1	-11%	44%	-15%	-6%	50µM*
Cc1ccnc(-n2c(CCN3C(=O)c4ccccc4C3=O)nc3ccccc3c2=O)c1	-22%	6%	-10%	-17%	-27%[59 µM]
O=C(NCCc1ccccc1)c1cc2ncc(Br)cn2n1	50µM*	31%	-29%	-25%	-7%[12.7 µM]
COc1ccc(CN2CC(=O)N(c3ccc(C)c(C)c3)C2=S)cc1OC	-11%	u	2%	56µM*	-40%
O=C(COC(=O)c1ccccc1O)NCCCc1ccccc1	20%	4%	1%	79µM*	-32%
CCCn1cnc2cc(NCc3cccc(OC)c3O)ccc21	u	9%	33%	u	u
COc1ccccc1C1CC(c2ccc(Cl)cc2)Nc2nc(N)nn21 (configuration not stated)	-3%	-11%	1%	u	-11%
CC1=C(c2ccc(Cl)cc2)S(=O)(=O)NC1=NCCCN1CCN(c2cc(C)ccc2C)CC1	-21%	25%	7%	16µM*	u
Clc1cccc(-c2ccc(CNCCSc3nnnn3-c3ccccc3)o2)c1	u	49%	2%	27%	u
O=C(Nc1ccc(Cl)cc1C(=O)NCCN1CCOCC1)c1ccco1	-2%	43%	-3%	-16%	-36%[59 µM]
CCNC(=O)COC(=O)c1cc(-c2ccco2)nc2ccccc12	50µM*	u	u	56µM*	40µM*
COc1cc2c(cc1OC)C(c1cccs1)CC(=O)N2 (configuration not stated)	-10%	20%	x	-16%	5%[59 µM]
CSc1ncccc1C(=O)N1CCN(S(=O)(=O)c2cc(C)ccc2C)CC1	-15%	34%	-17%	-5%	-9%
Cc1cc(S(=O)(=O)NCc2ccco2)c(C)cc1Cl	u	33%	1%	-15%	45µM*
CC(/C=N/n1c(-c2ccncc2)n[nH]c1=S)=C\c1ccco1	u	-5%	u	5µM*	x
COc1ccc(OC)c([N+](=O)[O-])c1C(N)=O	50µM*	u	120%	50µM*	32µM*

Compound activity from PubChem BioAssay.
